Assay results taken from publication PMC5540273 (PLoS ONE, 2017).

Columns and labels:
Conditions in all cases: concentration: 1 μM, replicates: in singlicate; n = 1
[1] = test system: T1, IKK-alpha
T1 construct: gene CHUK

[2] = test system: T2, IKK-beta
T2 construct: gene IKBKB

[3] = test system: T3, IKK-epsilon
T3 construct: gene IKBKE

[4] = test system: INSRR
[5] = test system: INSR
[6] = test system: IRAK1
[7] = test system: IRAK3
[8] = test system: IRAK4
[9] = test system: ITK
[10] = test system: JAK1(JH1domain-catalytic)
[11] = test system: JAK1(JH2domain-pseudokinase)
[12] = test system: JAK2(JH1domain-catalytic)
[13] = test system: JAK3(JH1domain-catalytic)
[14] = test system: T4, JNK1
T4 construct: gene MAPK8

[15] = test system: T5, JNK2
T5 construct: gene MAPK9

[16] = test system: T6, JNK3
T6 construct: gene MAPK10

[17] = test system: KIT-autoinhibited
[18] = test system: KIT
[19] = test system: LATS1
[20] = test system: LATS2
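Also: KINOMEscan kinase panel screen.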

Structure (SMILES)	%Inh [1]	%Inh [2]	%Inh [3]	%Inh [4]	%Inh [5]	%Inh [6]	%Inh [7]	%Inh [8]	%Inh [9]	%Inh [10]	%Inh [11]	%Inh [12]	%Inh [13]	%Inh [14]	%Inh [15]	%Inh [16]	%Inh [17]	%Inh [18]	%Inh [19]	%Inh [20]
Cl.Cl.NC(CNC(=O)c1cc(Br)c(-c2ccnc3[nH]ccc23)s1)c1ccccc1 (centres unmarked) [GSK1322949]	73%	69%	18%	0%	9%	90.4%	55%	11%	31%	24%	0%	94.3%	96.8%	44%	37%	28%	0%	38%	54%	93.7%
Cc1cc(-c2c(-c3ccc(F)cc3)ncn2CCCN2CCOCC2)nc(N)n1 [SB-222517]	0%	0%	0%	26%	8%	0%	0%	0%	6%	0%	57%	16%	0%	5%	0%	0%	20%	15%	15%	0%
CC(C)c1nc(-c2ccc(F)c(NS(=O)(=O)c3c(F)cccc3F)c2)c(-c2ccnc(Nc3ccc(N4CCOCC4)nc3)n2)s1 [GSK1804250]	0%	0%	23%	2%	11%	0%	3%	0%	9%	17%	0%	4%	69%	32%	70%	77%	0%	97.8%	0%	0%
COC(=O)Nc1nc2ccc(Oc3ccc(CC(=O)Nc4cc(C(F)(F)F)ccc4F)cc3)cc2[nH]1 [GW680903]	7%	1%	0%	0%	0%	26%	0%	14%	14%	6%	0%	7%	0%	1%	6%	0%	8%	100%	12%	0%
Fc1cc(Cl)ccc1Nc1ccnc2cc(-c3ccc(CN4CCOCC4)o3)ccc12 [GW560109]	43%	37%	0%	5%	0%	33%	27%	31%	1%	0%	0%	35%	0%	29%	23%	15%	22%	100%	0%	0%
CNc1nccc(-c2ccc3c(N)n[nH]c3c2)n1 [GSK2206003]	90%	81%	17%	0%	11%	49%	49%	0%	24%	0%	57%	47%	15%	46%	36%	29%	0%	57%	0%	17%
Nc1ncnc2scc(-c3ccc(NC(=O)Cc4cc(F)ccc4F)cc3)c12.O=C(O)C(F)(F)F [SB-731254-M]	4%	0%	45%	65%	15%	0%	16%	0%	0%	0%	49%	27%	0%	35%	19%	18%	87%	100%	13%	36%
Nc1ncc(-c2ccc3nccc(-c4ccncc4)c3c2)cc1S(=O)(=O)N1CCCCC1 [GSK1693850]	0%	0%	12%	0%	0%	39%	86%	10%	12%	10%	14%	0%	0%	35%	18%	29%	0%	44%	21%	0%
COc1cc(Nc2ccnc3cc(-c4ccncc4)ccc23)cc(OC)c1OC.Cl [GW494610]	23%	13%	0%	13%	8%	24%	0%	10%	0%	33%	0%	12%	0%	49%	54%	37%	0%	76%	0%	0%
CCNC(=O)/C=C/c1n[nH]c2cc(Sc3ccccc3C(=O)NC)ccc12	26%	20%	8%	34%	0%	33%	9%	0%	0%	0%	0%	0%	18%	15%	4%	0%	95%	100%	17%	22%
CN(c1ccc(NC(=O)Nc2cccc(Cl)c2)cc1)c1ccnc(N)n1.Cl [GW830707]	0%	0%	8%	3%	0%	0%	31%	0%	0%	0%	0%	27%	0%	0%	0%	0%	45%	100%	18%	0%
CC(=O)Nc1cn2nc(Oc3cccc(NC(=O)c4cccc(C(F)(F)F)c4)c3)ccc2n1	0%	0%	0%	0%	0%	0%	44%	0%	0%	32%	5%	0%	0%	26%	0%	0%	87%	100%	5%	0%
N#Cc1cnc2cc(-c3cnc(CNCCN4CCOCC4)s3)ccc2c1Nc1ccc(Oc2ccccc2)cc1 [GW664114]	29%	23%	43%	0%	7%	49%	0%	37%	21%	10%	0%	0%	0%	13%	6%	0%	0%	19%	0%	3%
COc1ccc(C2=C(Nc3cccc(O)c3)C(=O)NC2=O)cc1 [SB-390766]	26%	44%	0%	0%	2%	60%	0%	45%	7%	58%	0%	13%	0%	21%	16%	1%	2%	14%	0%	0%
O=C(Nc1n[nH]c2nc(-c3cccc(O)c3)ccc12)C1CC1 [SB-711805]	0%	0%	0%	0%	0%	0%	0%	0%	0%	0%	21%	29%	0%	25%	8%	5%	13%	30%	0%	1%
O=C(Nc1n[nH]c2nc(-c3ccccc3O)ccc12)C1CC1 [SB-711880]	0%	0%	10%	0%	0%	0%	2%	0%	46%	36%	0%	0%	0%	38%	31%	24%	32%	0%	0%	0%
Cc1ccccc1CC(=O)N1CCc2cc(-c3cn(C)c4ncnc(N)c34)ccc21 [GSK2603346]	12%	28%	49%	8%	0%	0%	0%	6%	20%	5%	0%	26%	0%	1%	13%	7%	1%	99.8%	0%	0%

Structure (SMILES)	%Inh [1]	%Inh [2]	%Inh [3]	%Inh [4]	%Inh [5]	%Inh [6]	%Inh [7]	%Inh [8]	%Inh [9]	%Inh [10]	%Inh [11]	%Inh [12]	%Inh [13]	%Inh [14]	%Inh [15]	%Inh [16]	%Inh [17]	%Inh [18]	%Inh [19]	%Inh [20]
Cc1cccc(Nc2nc(N[C@H]3CCCC[C@H]3N)ncc2C(N)=O)c1.Cl [GSK986310]	0%	11%	34%	8%	26%	88%	17%	86%	29%	77%	91.4%	87%	80%	62%	36%	27%	0%	37%	18%	7%
Cc1ccc(O)cc1Nc1ccnc2ccc(C(C)(C)C)cc12 [GW856805]	52%	45%	6%	18%	16%	13%	0%	0%	0%	2%	20%	64%	0%	43%	29%	15%	22%	96.9%	0%	0%
CSc1ccc(NC2=C(c3ccc(Cl)cc3)C(=O)NC2=O)cc1 [SB-317658]	0%	0%	10%	30%	4%	0%	0%	0%	0%	0%	0%	0%	0%	0%	19%	3%	0%	29%	8%	0%
CC(C)(C)c1ccc(C(=O)Nc2cn3cc(-n4ccnc4)ccc3n2)cc1	2%	9%	0%	5%	26%	21%	55%	65%	14%	11%	2%	26%	0%	5%	0%	0%	20%	98.4%	0%	0%
CCOc1nccc(-c2c(-c3ccc(F)cc3)ncn2C2CCNCC2)n1 [SB-249175]	0%	0%	6%	4%	10%	45%	11%	6%	0%	29%	0%	26%	26%	58%	89%	90.2%	8%	17%	0%	29%
Cc1ccc(NC(=O)c2cccc(N3CCCCC3)c2)cc1-c1ccc(C(=O)NCC2CC2)cc1 [GSK1917008]	54%	29%	15%	4%	12%	17%	11%	20%	26%	0%	19%	15%	0%	22%	30%	10%	6%	79%	0%	16%
Nc1cccc(-c2ccc3c(N)n[nH]c3c2)c1 [GSK2193613]	0%	0%	11%	0%	0%	10%	0%	0%	10%	0%	12%	8%	0%	18%	13%	3%	83%	23%	0%	27%
NCCC(NC(=O)c1cc(Br)c(-c2ccnc3[nH]ccc23)s1)c1ccccc1.O=C(O)C(F)(F)F.O=C(O)C(F)(F)F (centres unmarked) [GSK1307810]	52%	57%	17%	0%	0%	96.8%	9%	0%	7%	79%	0%	97.1%	98.7%	30%	15%	16%	0%	73%	83%	93%
Cc1ccc(C)c(NC(=O)Nc2ccc(C)c(-c3ccc(C(=O)Nc4ccncc4)cc3)c2)c1 [GSK1398473]	0%	8%	0%	0%	0%	5%	1%	19%	13%	0%	0%	0%	0%	15%	14%	6%	0%	99.9%	3%	0%
CC(C)c1nc(-c2cccc(NS(=O)(=O)c3c(F)cccc3F)c2)c(-c2ccnc(Nc3ccc(N4CCOCC4)nc3)n2)s1.Cl [GSK1723980]	0%	0%	39%	0%	0%	0%	1%	6%	95.7%	0%	44%	36%	92.3%	23%	31%	7%	0%	99.9%	4%	0%
Fc1cc(Cl)ccc1Nc1ccnc2cc(-c3ccc(CN4CCSCC4)o3)ccc12 [GW560106]	31%	9%	0%	0%	0%	18%	7%	0%	8%	11%	0%	0%	0%	13%	34%	1%	11%	100%	73%	0%
CN(c1ccc(NC(=O)N2CCN(CCCN3CCOCC3)CC2)cc1)c1ccnc(Nc2ccc(CS(C)(=O)=O)cc2)n1.Cl [GW830899]	0%	0%	0%	0%	0%	0%	50%	0%	0%	0%	44%	65%	14%	46%	0%	0%	0%	98.8%	0%	0%
COc1ccc(NC(=O)c2ccoc2)cc1-c1ccc(C(=O)NCC2CC2)cc1 [GW810437]	0%	0%	0%	0%	10%	6%	0%	0%	4%	0%	0%	47%	0%	23%	23%	11%	17%	0%	12%	0%
Cl.N#CCc1ccc(Nc2nccc(Nc3ccc(Oc4ccccc4)cc3)n2)cc1 [GW639905]	39%	45%	14%	4%	0%	42%	62%	32%	0%	57%	0%	85%	0%	38%	31%	23%	0%	97.4%	5%	0%
Cn1cc(-c2cnc(N)c3c(-c4ccc5c(c4)CCN5C(=O)Cc4ccccc4)csc23)cn1 [GSK2593074]	0%	0%	59%	13%	12%	0%	5%	0%	23%	0%	0%	26%	0%	13%	0%	0%	32%	100%	1%	23%
CCn1cnc2c(NCc3ccccc3)ncnc21 [SKF-96418]	26%	19%	0%	0%	2%	25%	0%	0%	0%	6%	24%	40%	5%	11%	0%	0%	9%	0%	0%	0%
Cc1cc(-c2ccnc(Nc3cccc(C#N)c3)n2)cc(C)c1O [GSK1440913]	61%	67%	28%	23%	0%	52%	82%	11%	9%	0%	78%	92.6%	74%	98.9%	77%	99%	0%	49%	0%	0%
